PABP1 MLLE inh: inhibitors of microRNA-mediated deadenylation, human PABP1 MLLE binding | inhibition, % at 20 µM | 0.36% of 360,000 active | P11940 | GST-MLLE / FITC-PAM2 fluorescence polarization | AID 588489; in the data active = inhibition above about 35%, passing the limit was not always enough;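 also: plate controls were DMSO wells with GST-MLLE for no effect and wells lacking GST-MLLE protein for full effect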
eIF4H inh: inhibitors of RNA binding by human eIF4H. eIF4H fluorescence polarization binding assay. Q15056. inhibition, % at 35 µM. 0.94% of 290,000 active;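 also: calls also rest on retests at 20 µM and on dose response follow-up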
PABP polyA inh: blocks human PABP binding to poly(A) RNA. P11940. fluorescence polarization. calls only at 35 µM. 1% of 290,000 active;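 also: calls also rest on retests at 20 µM and on dose response follow-up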
PERK inhibitor: inhibitors of human PERK kinase | inhibition, % at 5.6 µM | 0.17% of 220,000 active | AID 1416 | Q9NZJ5 | CHO PERK-DD fusion, SEAP luminescence translation reporter;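 active = inhibition above the mean inhibition of all tested compounds plus 3 SD, set separately per screening campaign, cut at about 2.9% in these data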;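 also: PERK kinase domain activated by AP20187 dimerizer at 100 nM; 0% = DMSO with dimerizer and 100% = rapamycin at 8.4 µM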
eIF4E 4G PPI: blocks eIF4E binding to eIF4G; P63073+Q04637; TR-FRET eIF4E-eIF4GI(517-606) binding, 2 h; inhibition, % at 21.7 µM; 0.37% of 220,000 active;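 active = inhibition above about 30%, limit read from the data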;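 also: 0% = full FRET control wells and 100% = background wells lacking eIF4GI fragment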
Active calls of the source: *; i = inactive; ? = inconclusive; . = not tested or not shown; + = active, no number; [ ] = dose if it differs, or a comment. A selection: hits, their analogues and other compounds. The true share with any hit is near 1.6%. Unless noted, no rule for the calls is given here.

SMILES	PABP1 MLLE inh	eIF4H inh	PABP polyA inh	PERK inhibitor	eIF4E 4G PPI
CC(=O)Nc1ccc(SCC(=O)c2cc(C)n(-c3ccccc3F)c2C)cc1	40.3*	1.9	i	0.1	-1.1
COc1ccc(C(=O)COC(=O)c2cnc(C)cn2)cc1OC	-22.2	.	.	.	.
CCc1ccc(/C=C2\Oc3cc(OS(C)(=O)=O)ccc3C2=O)cc1	5.6	-4.5	i	-0.4	2.8
NC(=O)CC(NC(=O)c1ccc(Br)cc1)c1ccc(NCCc2ccc(F)cc2)c([N+](=O)[O-])c1 (centres undefined)	-37.7	-0.8	i	.	-1.8
CC(C(=O)c1ccc(Br)cc1)[n+]1cccc2ccccc21 (centres undefined)	-27.7	90.4	+	.	.
Cc1cc(C)c(NC(=O)NC(=O)c2cccc(F)c2)c(C)n1	-8.1	-2.9	i	-0.3	-1.8
Cc1ccc(SCCNC(=S)Nc2cc(C)ccc2C)cc1	-34.3	-5.8	i	1.2	-0.6
Cc1cccc(OCCN2C(=O)C(=O)c3cccc(C)c32)c1	-6.2	1.1*	i	0.7	1.9
O=C(CSc1nnc(-c2ccccc2)n1C1CCCCC1)Nc1ccc(S(=O)(=O)Nc2ccccn2)cc1	15.3	4.2	i	0.4	52.8*
CC(C)N(Cc1ccccc1)CC(O)COc1ccc(S(=O)(=O)N2CCOCC2)cc1Cl (centres undefined)	0.3	-6.7	i	0.5	7.5
c1csc(-c2nn3c(Cn4nnc5ccccc54)nnc3s2)c1	0.0	-4.3	i	0.1	-0.8
CC1CCCCN1CC(=O)Nc1sccc1C#N (centres undefined)	-21.7	75.0*	+	0.5	5.9
COc1cc2[nH]c(C(=O)N3CCc4ccccc43)cc2c(OC)c1OC	-0.3	-12.6	i	.	.
NC(N)=NC(=S)Nc1ccc(Cl)cc1	44.5*	-4.9	i	0.1	-7.7
CCc1nnc(NS(=O)(=O)c2ccc(NC(=S)NC(=O)c3ccc(F)cc3)cc2)s1	28.2	0.6*	i	-1.0	-6.4
Cc1ccc(OCc2cc(C(=O)N(C)Cc3cnc4ccccn34)no2)cc1C	1.4	-10.5	i	.	.
CCc1nnc(NS(=O)(=O)c2ccc(NC(=S)NC(=O)c3cccnc3)cc2)s1	27.6	3.0	i	1.2	-2.1
CC1=C/C(=C/N(C)c2ccccc2)C(=O)S1	39.2	51.8*	+	0.6	22.8
Cc1ccc(C2Nc3cccc4cccc(c34)N2)s1	11.8	103.0	+	1.3	7.7
O=C(NC1CCCCC1)c1nn2c(C(F)(F)F)cc(-c3ccco3)nc2c1Br	-9.8	9.8	i	0.5	4.8
NC(=O)c1c(NC(=O)CSc2nnc(-c3ccco3)n2-c2ccccc2)sc2c1CCC2	-8.6	86.7*	+	-0.5	31.5*[fluorescence artefact?]
FC(F)Oc1ccc(NC(=S)NNc2ccnc3cc(Cl)ccc23)cc1	-6.8	-8.1	i	-0.2	-1.7
CCn1c2ccccc2c2cc(N)ccc21	-25.4	71.5*	+	-0.1	8.6
O=C(N/N=C/c1ccc2c(c1)OCO2)c1sc2cc(Cl)ccc2c1Cl	9.8	4.8	i	1.4	30.4*
COc1ccc(C(=O)CSc2n[nH]c(-c3ccco3)n2)cc1	2.0	71.1*	+	-0.1	2.8
SMILES	PABP1 MLLE inh	eIF4H inh	PABP polyA inh	PERK inhibitor	eIF4E 4G PPI
Cc1cc(C)c2nc(-c3ccccn3)cc(C(=O)NCc3ccco3)c2c1	1.1	47.6*	+	0.5	-1.6
O=c1c(-c2cc3ccccc3o2)[n+]([O-])c2ccccc2n1OCc1ccccn1	2.3	84.8	+	-0.7	1.8
C[C@]12C[C@H](O)[C@H]3[C@@H](CCC4=CC(=O)CC[C@@]43C)[C@@H]1CC[C@@H]2C(=O)CO	0.7	5.2*	i	1.9	-2.4
CCC(=O)N1CCC(C)(C(=O)Nc2ccc3c(c2)OCCO3)C1 (centres undefined)	3.9	.	.	.	.
Cc1cc(NCC2CCCO2)n2c(nc3ccccc32)c1C#N (centres undefined)	-4.2	60.6*	+	-2.5	2.6
O=C(Nc1ccccc1)c1ccc2nc(-c3ccco3)c(-c3ccco3)nc2c1	3.1	99.9*	+	0.3	-0.2
CC(/C=N/n1cnnc1)=C\c1ccco1	2.5	71.7	+	0.7	9.3
Cc1cc(/C=N/Nc2ccc([N+](=O)[O-])cn2)c(C)n1-c1ccc(C(=O)O)cc1	-103.5	76.4	i	0.5	34.5*
C/C=C(\C)C(=O)NCCN1C2=NC[C@H](C(C)C)N2C[C@@H]1Cc1ccc(OC)cc1	10.6	47.9	+	1.0	-1.1
